Structures are written as SMILES. Screen size: about 48,000 compounds; about 13,000 (27%) showed an effect of 50% or more. The list shows a part of the results.

This test deals with Wolbachia pipientis. The test is described as follows: Anti-Wolbachia Cell-Based Screen. The following applies: 5 µM. It counts as functional. More on the design: scale not given: in the data most compounds retested in dose-response had high values.
In the case of `O=C(NCCCc1nnc2ccccn12)c1ccccc1C1CCNC1` (stereo not drawn), the “Percent Effect” value is 3.583%.

Turning to `Cc1ccc(CN(C)C(=O)NCC(C)(C)S(C)(=O)=O)s1`, the “Percent Effect” value was found to be -13.6%.

As for `CC1CN(Cc2cccnc2)CCN1c1ccc2nncn2n1` (stereo not drawn), the “Percent Effect” value amounted to 111.3%.

`CC(C)CC(C(=O)N1CCCSCC1)N1CCCCC1=O` (stereo not drawn): the “Percent Effect” value was -10.63%.

Take `CCSCC(C)NCc1nn(C)c2ccc(C)cc12` (stereo not drawn): the “Percent Effect” value is -30.17%.

For the compound `O=C(O)C(F)(F)F.O=C1CC(c2ccccc2)C2(CCN(Cc3nccs3)CC2)N1` (stereo not drawn), the “Percent Effect” value is 100.6%.

Take `CCn1ccnc1CN(C)c1cc(N(C)C)ncn1`: the “Percent Effect” value was 12.61%.

Consider `CNC(=O)c1ccc(CN(C)C(=O)Nc2nnc(C(C)C)s2)cc1`, for which the “Percent Effect” value stood at 109.8%.

As for `COc1ccc(OCc2cc(C(=O)N3CC=CC3)n[nH]2)c(Cl)c1`, the “Percent Effect” value is 6.358%.

On to `COCC1c2nnn(C)c2CCN1C(=O)CCc1cccc(OC)c1` (stereo not drawn), for which the “Percent Effect” value was found to be 104.7%.

Consider `COCC(=O)N1CCN(Cc2cccnc2)c2ncccc2C1.O=C(O)C(F)(F)F.O=C(O)C(F)(F)F`, for which the “Percent Effect” value is reported as 107.3%.

With `CC(C)C(=O)NC1CCCN(C(=O)c2cc(Cl)ccc2O)C1` (stereo not drawn), the “Percent Effect” value was found to be 122.5%.

In the case of `CCN1CCN(C(=O)c2ccn(C)c(=O)c2)CC1`, the “Percent Effect” value is given as 15.1%.

In the case of `O=C(NC(CC(F)(F)F)c1ccc(Cl)cc1)c1nc(=O)[nH][nH]1` (stereo not drawn), the “Percent Effect” value came out at -2.983%.

Consider `c1nc2c(c(C3CCOC3)n1)CCN(Cc1ccoc1)CC2` (stereo not drawn), for which the “Percent Effect” value is listed as 7.2%.

As to `CC(=O)NC1CCN(c2nc(C)nc3c2c(C)nn3C)C1` (stereo not drawn), the “Percent Effect” value was -5.882%.

Regarding `COCC(=O)N1CCC2(CC1)CN(c1ncccn1)CCO2`, the “Percent Effect” value was found to be -1.945%.

For `CC(=O)NC1CCCN(C(=O)CCc2cccnc2)C1` (stereo not drawn), the “Percent Effect” value is recorded as 16.44%.

As to `CCN(Cc1ccccc1Cl)Cn1nc(C)c2c(C)onc2c1=O`, the “Percent Effect” value came to 88.73%.

Take `O=C(NCc1cccs1)C1CN(C(=O)c2cccs2)CC12CCOCC2` (stereo not drawn): the “Percent Effect” value is given as -10.89%.

As to `O=C(Cc1ccc2c(c1)CCO2)N1CCCC1c1noc(C2CC2)n1` (stereo not drawn), the “Percent Effect” value is 96.74%.

For the compound `CC(C)(C)CNC(=O)CNC(=O)C1CC1`, the “Percent Effect” value is given as -0.05069%.

In the case of `O=C(NCCN1CCOCC1)c1n[nH]c(=O)c2ccccc12`, the “Percent Effect” value is reported as 6.871%.

For the compound `CSCC(=O)Nc1ncc(I)cc1C`, the “Percent Effect” value is given as -3.012%.

`CCc1nc(C2CCCN2CCCS(=O)(=O)c2ccccc2)no1` (stereo not drawn): the “Percent Effect” value is on record as 0.9329%.

Regarding `CNC(=O)C(C)(C)N1CCC[C@H]1C(=O)NC(C)(C)C`, the “Percent Effect” value is given as -3.15%.

Turning to `CC(C)(C)OC(=O)N1CSC[C@@H]1C(=O)NCc1cccc(C#N)c1`, the “Percent Effect” value was found to be -10.68%.

In the case of `CCSCCOC(=O)CCCc1ccc2c(c1)CC(=O)N2`, the “Percent Effect” value was -3.889%.

As to `CCNc1nc(C)c(C(=O)N2CCC(C(O)Cc3ccccc3)CC2)s1` (stereo not drawn), the “Percent Effect” value is recorded as 94.25%.

Turning to `CCc1ccccc1OC1CN(C(=O)c2cccs2)C1`, the “Percent Effect” value is listed as 3.168%.

For `O=C(C1CCOC1)N1C[C@@H]2CCN(C(=O)c3cscn3)[C@@H]2C1` (stereo partly drawn), the “Percent Effect” value is on record as 85.3%.

`C1CCN(CCOC2CCNCC2)C1`: the “Percent Effect” value was -3.216%.

`Cc1cc(C)c(CNC(=O)N2CCN(c3ncccn3)CC2)c(=O)[nH]1`: the “Percent Effect” value is given as -5.06%.

Regarding `O=C(NC1CC1)[C@H]1CN(Cc2ccc3c(c2)OCO3)C[C@H]2OCC[C@@H]12.O=C(O)C(F)(F)F`, the “Percent Effect” value is listed as -14.17%.

Consider `COCCN(Cc1ccccn1)C(=O)CC1OCCc2ccccc21` (stereo not drawn), for which the “Percent Effect” value is recorded as -5.998%.

Consider `c1ccc(C(c2ccccc2)N2CCN(CCn3cncn3)CC2)cc1`, for which the “Percent Effect” value was 0.8212%.

With `Cc1ccc(CN(C)C(=O)CN2CCCC(Cn3cncn3)C2)o1` (stereo not drawn), the “Percent Effect” value was 96.55%.

For the compound `Cc1n[nH]c(CN2CCN(c3ncnc4scc(C)c34)CC2)c1Cl`, the “Percent Effect” value is on record as -1.697%.

For `Cc1ccccc1SC1CCN(C(=O)C2CNCC(=O)N2)CC1` (stereo not drawn), the “Percent Effect” value was -16.36%.

`O=C(CCc1ccsc1)NCc1ccnc(OC2CCOCC2)c1`: the “Percent Effect” value worked out at -13.16%.

`c1csc(-c2noc(COCC3CCCO3)n2)c1` (stereo not drawn): the “Percent Effect” value is listed as 0.9659%.

Take `O=C(Nc1nccs1)C1CCN(Cc2cccc3c2OCCO3)CC1`: the “Percent Effect” value was 83.61%.

Regarding `CCc1ccc(C(=O)N2CCC3(CCC(=O)N(CCN(C)C)C3)CC2)[nH]1`, the “Percent Effect” value was -7.538%.

With `Cc1occc1C(=O)N1CCc2ncnc(C3CCOC3)c2CC1` (stereo not drawn), the “Percent Effect” value is -5.799%.

With `Cc1noc(C2CCN(C(=O)c3ccc(N(C)C)nc3)CC2)n1`, the “Percent Effect” value stood at -12.04%.

Regarding `Cc1ccc(CN(C)C(=O)CN2CCCC(Cn3cncn3)C2)cc1` (stereo not drawn), the “Percent Effect” value turned out to be 90.35%.

Turning to `O=C(O)C(F)(F)F.O[C@@H]1CCN(CC2CCOC2)[C@H]1Cc1ccccc1` (stereo partly drawn), the “Percent Effect” value is recorded as -6.584%.

With `Cn1ccc(CN2CCCC23CCN(Cc2ccccc2F)CC3)n1.O=C(O)C(F)(F)F.O=C(O)C(F)(F)F`, the “Percent Effect” value is listed as 125.7%.

As to `O=C(NC[C@H]1OC[C@@H](NC2COC2)[C@@H]1O)c1cccs1`, the “Percent Effect” value was 4.392%.

As for `Cc1ccc2oc([C@H]3CCN(Cc4ccccc4)C3)nc2c1`, the “Percent Effect” value is reported as -4.088%.

On to `Cc1nc(C2CCCN2Cc2nc(C)c(C)o2)no1` (stereo not drawn), for which the “Percent Effect” value was -0.5484%.

Consider `O=C(Cc1ccccn1)N1CCc2c(O)nc(-c3cnccn3)nc2C1`, for which the “Percent Effect” value is reported as 94.87%.

Consider `CNC(=O)c1n[nH]c2c1C(c1cccc3c1OC(C)(C)C3)CC(=O)N2` (stereo not drawn), for which the “Percent Effect” value is given as 27.3%.

With `COc1ccc(-n2ccc(C(=O)N3CCC(C(N)=O)C3)n2)cc1` (stereo not drawn), the “Percent Effect” value is on record as -0.5166%.

As for `CN(C)C(=O)NCC(=O)N(C)Cc1cc(-c2ccccc2)no1`, the “Percent Effect” value is 2.31%.

Turning to `CC(C)CN1CCc2[nH]nc(C(=O)N3CCCC3)c2C1.O=C(O)C(F)(F)F`, the “Percent Effect” value was 26.25%.

Consider `Cc1ccccc1C(Nc1ncnc2c1CCNC2)c1ccccc1` (stereo not drawn), for which the “Percent Effect” value was 93.65%.

Regarding `CCN1Cc2c(C(=O)NCC3CC3)ncn2-c2ccccc2S1(=O)=O`, the “Percent Effect” value is 19.38%.

As for `CN(C)c1ncccc1CNS(=O)(=O)c1ccccc1Cl`, the “Percent Effect” value was 109.5%.

Take `CCS(=O)(=O)NCCN1CCc2ccc(F)cc2C1C` (stereo not drawn): the “Percent Effect” value is -17.56%.

In the case of `CS(=O)(=O)c1nnc(NC(=O)CCc2cc(F)ccc2F)[nH]1`, the “Percent Effect” value amounted to -16.39%.

In the case of `CN1CCN(C2CCN(CCOc3ccc(C#N)cc3)CC2)C1=O`, the “Percent Effect” value stood at 102.1%.

Turning to `Cc1noc2ncc(C(=O)N3CCCC3c3ccncc3)cc12` (stereo not drawn), the “Percent Effect” value worked out at 1.131%.

As for `CCn1nnnc1-c1cccc(NC(N)=O)c1`, the “Percent Effect” value is 11.47%.

Take `CN(C)C(C(=O)N1CCCN(C(=O)C2CCC2)CC1)c1ccccc1F` (stereo not drawn): the “Percent Effect” value is given as -11.1%.

Take `COC(=O)c1cccn1C1CCN(C(=O)c2cc(F)ccc2F)CC1`: the “Percent Effect” value turned out to be 16.29%.

Consider `O=C(NCC(O)c1ccc(F)cc1F)c1cccc(F)c1` (stereo not drawn), for which the “Percent Effect” value turned out to be -1.094%.

In the case of `CC(C)CCN1C(=O)CC(N(C)Cc2nc3ccccc3c(=O)[nH]2)C1=O` (stereo not drawn), the “Percent Effect” value is -3.315%.

With `CC(C)NC(=O)[C@@H]1CN(Cc2nccs2)C[C@H]2OCC[C@H]21`, the “Percent Effect” value is on record as -53.61%.

For the compound `CN(C)c1nccc(CNC(=O)NCc2ccco2)n1`, the “Percent Effect” value is reported as -7.993%.

For `Cc1nc(CNCC2CCCN2c2cccnn2)oc1C` (stereo not drawn), the “Percent Effect” value is -10.17%.

On to `Cc1cccc2c(CCNC(=O)NCCC[S+](C)[O-])c[nH]c12` (stereo not drawn), for which the “Percent Effect” value turned out to be 21.8%.

`Cc1c(I)cccc1C(=O)NCc1nnc[nH]1`: the “Percent Effect” value is given as -11.57%.

Take `Cc1nnsc1CN1C[C@H]2CC[C@@H]1CN(Cc1ccc(F)cc1)C2`: the “Percent Effect” value was 24.86%.

Regarding `Cc1nc[nH]c1CN1CCn2nc(CN3Cc4ccccc4C3)cc2C1`, the “Percent Effect” value came to 5.533%.

For `Cc1cnn(CC(C)NCc2cc(=O)n3ccccc3n2)c1` (stereo not drawn), the “Percent Effect” value is 4.155%.

Take `NC(=O)c1cccc(NC(=O)CSc2ccc3c(c2)CCC3)c1`: the “Percent Effect” value is given as 10.83%.

In the case of `COc1ccccc1-n1cc(C(=O)NCCn2nc(C)nc2C)cn1`, the “Percent Effect” value was determined as 116.2%.

Turning to `Cc1ccnc(C(NC(=O)c2oc(C)nc2C)C2CC2)n1` (stereo not drawn), the “Percent Effect” value is -17.11%.

Consider `Cc1nc(CN2C[C@@H]3CN(C(=O)c4cnccn4)C[C@@H]3C2=O)cs1`, for which the “Percent Effect” value is reported as 9.269%.

Consider `COc1ccc(-c2cc3cccn(CC(=O)N4CCOCC4)c-3n2)cc1`, for which the “Percent Effect” value worked out at 153.8%.

As to `CN1CCO[C@@H]2CN(S(=O)(=O)c3ccccc3)C[C@@H]2C1.O=C(O)C(F)(F)F`, the “Percent Effect” value turned out to be 98.27%.

As for `NC(=O)NC1CCN(Cc2ccc(Br)c(F)c2)CC1`, the “Percent Effect” value is -13.64%.

Consider `CCOc1ccc(N(CCC#N)C(=O)c2ccc(SC)nc2)cc1`, for which the “Percent Effect” value was -11.41%.

For the compound `CN(C)C(=O)c1csc(-c2ccoc2)n1`, the “Percent Effect” value is listed as -7.541%.

For the compound `CC[C@H]1N(Cc2ccc(OC)cc2)CCC[C@]12CCC(=O)N2C`, the “Percent Effect” value is listed as 102.5%.

As for `Cc1nccn1CCCC(=O)N1CCCN(c2cccnn2)CC1`, the “Percent Effect” value amounted to 66.22%.

Take `COCCn1cnnc1Cn1ccnc1-c1ccccc1C`: the “Percent Effect” value was -14.43%.

Consider `Cc1ncnc2c1CCN(c1ccccn1)CC2.O=C(O)C(F)(F)F`, for which the “Percent Effect” value was determined as -1.048%.

On to `CC(=O)NCCNC(=O)Nc1ccc(C)cc1OCc1ccccc1`, for which the “Percent Effect” value is -17.41%.

In the case of `NC(=O)c1cnn2c1NCC(CNCCCOc1ccccc1F)C2` (stereo not drawn), the “Percent Effect” value is listed as -5.67%.

On to `COCCN(Cc1cnn(C)c1)c1nc(C)nc2sccc12`, for which the “Percent Effect” value is recorded as 10.56%.

For `CCN(Cc1nc(COC)no1)C(=O)CCNC(=O)c1ccccc1F`, the “Percent Effect” value came out at -2.73%.

For `Cc1ccc(CN2CCc3ncc(CNC(=O)C4CCC4)n3CC2)o1.O=C(O)C(F)(F)F`, the “Percent Effect” value amounted to 89.47%.

`O=C(NCCCn1cncn1)NCC(c1ccco1)N1CCCCC1` (stereo not drawn): the “Percent Effect” value was 9.107%.

For `CC[C@@]1(O)CCN(c2ncc(Cl)cc2C(F)(F)F)C[C@H]1O`, the “Percent Effect” value is recorded as -3.293%.

Turning to `Cc1nnc(-c2ccc(C(=O)Nc3ccnc(N(C)C)n3)cc2)o1`, the “Percent Effect” value came to -7.444%.

As for `COc1ccc(NC(=O)NC(C)c2nc[nH]n2)cc1` (stereo not drawn), the “Percent Effect” value is on record as -2.331%.

These data come from ChEMBL document CHEMBL3988442, “University of Dundee, Small-Polar-MMV Screening Library” (2021).
